# A selection: hits, their analogues and other compounds. The true share with any hit is near 3.1%.
# MITF TRPM1 HTS: increases MITF-driven TRPM1 promoter luciferase signal; SK-MEL-5 TRPM1-promoter luciferase, 24 h; % of positive control, neutral wells = 0; activation, % at 12.5 µM; hit rate 0.75% among 300,000; AID 588334;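 active = mean activation of at least 80% with every replicate also reaching 80%; inconclusive = mean reaches 80% but some replicate falls short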
# Rtt109 HAT inh: blocks Candida albicans Rtt109/Vps75 acetyltransferase activity; Q5AAJ8; purified Rtt109/Vps75, ThioGlo CoA-SH fluorescence, 4 h; inhibition, % at 34.9 µM; hit rate 0.16% among 330,000;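 active = inhibition of at least 50% in every replicate; inconclusive = best replicate reaches 50% inhibition but some replicates fall short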
# Target sequence (Q5AAJ8 whole entry, looked up): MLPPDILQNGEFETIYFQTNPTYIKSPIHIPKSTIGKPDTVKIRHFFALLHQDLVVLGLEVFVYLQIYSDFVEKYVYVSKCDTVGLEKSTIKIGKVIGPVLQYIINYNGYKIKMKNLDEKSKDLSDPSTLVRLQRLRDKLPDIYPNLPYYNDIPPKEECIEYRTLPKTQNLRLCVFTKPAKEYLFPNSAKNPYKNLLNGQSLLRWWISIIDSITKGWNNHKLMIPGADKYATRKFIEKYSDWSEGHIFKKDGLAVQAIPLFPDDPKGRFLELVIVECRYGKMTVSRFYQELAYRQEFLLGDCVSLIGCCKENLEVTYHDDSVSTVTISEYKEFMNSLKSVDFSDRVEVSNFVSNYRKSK
# esBAF inh: inhibitors of esBAF chromatin remodeling in mouse ES cells | hit rate 2% among 350,000 | Bmi1-luciferase knock-in reporter, 24 h; 100% = twice the neutral-well signal | reporter increase, % at 12.5 µM | AID 602393; in the data active = activation above about 40%; inconclusive = no clear call, values can overlap the other calls;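 note: a rise in the Bmi1 reporter signal indicates esBAF inhibition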
# C2C12 statin: suppression of simvastatin myotoxicity. C2C12 myotubes + simvastatin, ATP luminescence, 48 h; scaled: DMSO 0, geranylgeraniol control 100. rescue of ATP level, % at 7.49 µM. hit rate 0.78% among 330,000. AID 602340;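 active = mean ATP rescue above about 67%, or every replicate alone reaching that limit, limit read from the data, passing the limit was not always enough; inconclusive = no clear call, values can overlap the other calls; inactive = mean under the limit and some replicate under it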;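 note: myotubes were challenged with 10 µM simvastatin during compound exposure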
# Wnt bcat act: activators of Wnt/beta-catenin signaling | Wnt/beta-catenin reporter cell assay, activator, plate reader | activation, % at 9.35 µM | hit rate 1.2% among 300,000 | AID 743398; in the data active = activation above about 30%, passing the limit was not always enough; inconclusive = no clear call, values can overlap the other calls
# A number is an active result; 0 = inactive; ? = inconclusive; - = no result shown.
SMILES,MITF TRPM1 HTS,Rtt109 HAT inh,esBAF inh,C2C12 statin,Wnt bcat act
COc1ccc(S(=O)(=O)N2Cc3ccccc3CC2C(=O)Nc2nccs2)cc1 (configuration not stated),0,0,50.4,0,-
Cc1ccc(NC(=S)NC(=O)C2CCCC2)c(Br)c1,97,0,67,0,53
C[C@@H](O)C#Cc1cnc2c(c1)C(=O)N([C@@H](C)CO)C[C@H](C)[C@@H](CN(C)CC1CCOCC1)O2,-,-,0,0,-
Cc1nc(C(=O)Nc2ccccc2)sc1C(=O)Nc1ccccc1,86.4,0,54.1,0,0
CO[C@H]1CN(C)C(=O)c2cc(NC(=O)c3ccccc3)ccc2OC[C@H](C)N(C)C[C@H]1C,-,-,0,0,-
C[C@H]1CN([C@@H](C)CO)C(=O)c2cccc(NC(=O)C3CCOCC3)c2O[C@@H]1CN(C)S(C)(=O)=O,-,-,0,0,-
Cc1ccc(NCc2ccccc2O)cc1C,0,0,68,0,0
C[C@H](CO)N1C[C@H](C)[C@H](CN(C)Cc2ccccc2)OCCCC[C@H](C)Oc2ccc(NC(=O)Nc3ccc(C(F)(F)F)cc3)cc2C1=O,-,-,0,-,-
COc1ccccc1CNC(=O)C[C@H]1C=C[C@H](NC(C)=O)[C@H](CO)O1,-,-,0,0,-
CCCNc1nc(C)nc2c1cnn2CCc1ccccc1,0,0,0,0,-
CCOc1ccc(NC(=O)c2ccc(F)cc2F)cc1,92.9,0,0,0,41.4
c1ccc(CNc2ncnc3c2cnn3-c2ccccc2)cc1,0,0,?,0,-
COC(=O)c1ccc(N2OC3(C)C=CC2CC3)cc1 (configuration not stated),0,0,63,0,0
CCNC(=O)C[C@H]1CC[C@H]2[C@H](COc3ccc(NC(=O)Nc4cccc(OC)c4)cc3C(=O)N2C)O1,-,-,0,0,-
CCOC(=O)Cn1cnc2c(cnn2-c2ccc(Cl)cc2)c1=O,0,0,0,0,-
O=C(COc1ccc(Br)cc1CO)Nc1ccccc1,-,-,56,0,31
Nc1nc(Nc2ccccc2F)nc(N2CCCC2)c1[N+](=O)[O-],87.8,0,69.9,0,0
CC(/C=N/NC(=O)c1cccs1)=C\c1ccco1,0,0,98,0,39
Cc1cc(C)c(C#N)c(SCC2COc3ccccc3O2)n1 (configuration not stated),0,0,0,-,0
COc1cc2ccccc2cc1C(=O)Nc1ccccc1N1CCCC1,0,0,0,0,0
CCC1CCCCN1C(=O)CSc1nnc(-c2ccco2)o1 (configuration not stated),0,0,0,0,47
O=C(Nc1ccc2c(c1)OCCO2)N1CCN(c2ccc(F)cc2)CC1,0,0,0,0,0
N#C/C(=C\c1ccc(OCc2cccc(C(=O)O)c2)cc1)C(=O)NCc1ccco1,0,0,-,-,39
Cc1nnc(NC(=O)c2ccc3ccccc3c2)s1,91.8,0,-,-,40.3
Cn1c(CSc2nc3ccccc3s2)nc2ccccc21,0,0,49.5,0,-
SMILES,MITF TRPM1 HTS,Rtt109 HAT inh,esBAF inh,C2C12 statin,Wnt bcat act
O=C(CSc1nnc(-c2ccco2)n1Cc1ccccc1)c1ccccc1,91.2,0,44.5,0,-
Nc1ccc(O)c2c(=O)cc(-c3ccccc3Cl)oc12,109.4,0,-,-,53.8
CC(C)c1nnc(NC(=O)c2ccc3c(c2)OCO3)s1,0,0,-,-,0
Cc1ccc(C)c(-c2csc(N)c2C(=O)OC(C)C)c1,0,0,-,-,-
Cc1cc(Cl)ccc1OCc1cn2cccnc2n1,82.5,0,-,-,0
C[C@@H]1CN([C@@H](C)CO)S(=O)(=O)c2ccc(-c3ccncc3)cc2O[C@H]1CN(C)C(=O)C1CCC1,-,-,-,0,-
Cc1ccc(S(=O)(=O)CCc2ccccn2)cc1,0,0,0,0,-
CC(=O)Nc1nc(-c2ccc([N+](=O)[O-])cc2)cs1,0,0,-,-,0
O=C(C[C@H]1C[C@H]2c3cc(NS(=O)(=O)c4ccc(F)cc4)ccc3O[C@H]2[C@@H](CO)O1)NCc1ccc(Oc2ccccc2)cc1,-,-,0,0,-
Cc1ccc(S(=O)(=O)Nc2ccc3c(c2)C(=O)N([C@@H](C)CO)C[C@H](C)[C@H](CN(C)C)O3)cc1,-,-,0,0,-
OC1CCC2CN3CCc4c([nH]c5ccccc45)C3CC2C1 (configuration not stated),-,-,62.2,0,0
CCC(=O)Nc1ccc2c(c1)OC[C@@H](C)N(C(=O)Cc1ccccn1)C[C@@H](C)[C@@H](OC)CN(C)C2=O,-,-,0,0,-
COc1ccc2oc(=O)c(C(=O)N3CCN(c4ccccc4)CC3)cc2c1,0,0,0,0,0
N=C1C(c2nc3ccccc3[nH]2)=C(O)CN1c1ccc(CC(=O)O)cc1,0,0,0,0,-
O=C(c1ccccc1)c1ccc2cc(O)ccc2c1,0,-,55,0,0
C[C@@H]1CN([C@@H](C)CO)S(=O)(=O)c2ccc(C3=CCCC3)cc2O[C@@H]1CN(C)Cc1cccnc1,-,-,0,0,-
COc1cc(C=NN=c2sc3ccccc3n2C)ccc1OCCO,-,-,-,-,34
Cc1ccc(N2CCN(/N=C/c3sccc3C)CC2)cc1,0,0,0,140,0
Cc1cc(C(=O)Cn2nc(C(=O)O)c3ccccc3c2=O)c(C)n1-c1cccc(C(F)(F)F)c1,0,0,0,0,0
O=C(NN=Cc1ccccc1OC(F)F)c1ccc(NS(=O)(=O)c2cccs2)cc1,-,0,0,0,0
CC(=O)N1CC2(CC(c3ccccc3F)=NO2)CN1c1ccc(Cl)cc1 (configuration not stated),-,-,55,0,0
O=C(OCC(=O)N1CCN(Cc2ccccc2)CC1)c1cc(Cl)ccc1[N+](=O)[O-],0,0,0,0,36.9
COc1ccc(CNc2ncccc2[N+](=O)[O-])cc1,0,0,54.1,0,0
COc1ccc(N2C(=O)c3ccccc3C2O)cc1 (configuration not stated),0,0,0,0,44
CSc1ccc(CNc2ccc(C)c(C)c2)cc1,0,0,59,0,0
Cc1ccc(Sc2cnc3ccccc3n2)cc1,89,0,66,0,-
CN(C)CCn1c(NC(=O)c2ccc(Cl)cc2)nc2ccccc21,0,-,56,0,-
CC1(CCc2ccccc2)NC(=O)NC1=O (configuration not stated),0,0,0,0,0
C[C@H](CO)N1C[C@H](C)[C@H](CN(C)S(=O)(=O)c2ccc(Cl)cc2)Oc2ccc(NC(=O)C3CC3)cc2CC1=O,-,-,0,0,-
Nc1cc(Cl)ccc1C(=O)OCC(=O)N1CCCCCC1,0,0,52.7,0,0

# Screens: PubChem BioAssay, Broad Institute
